# From PubChem BioAssay (NCI)
# The panel holds about 83,000 compounds, 20% with a hit somewhere; the sample as a whole holds those more often.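 Values shown are percent growth following 48 h exposure of cells in 96-well plates to a single concentration of compound; below 10 was considered active.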 Activity calls are given as the source filed them.
# System: COLO 205 colon
# Assay: NCI-60 one-dose screen, 48 h (100 = growth as untreated, 0 = no growth, -100 = all killed)
# Conditions: 10 µM unless noted
# Experimental: Cells are grown in 96 well plates and exposed to the test compound for 48 hours. Compounds are tested at a single concentration, which is 10^-5 M for most compounds. The reported endpoint is percent growth (GI% or GIPRCNT), where numbers from 0 - 100% represent growth inhibition, and numbers from -100% - 0 represent cell death. For example, a value of 40 represents 60% growth inhibition. A value of 0 means no net growth occurred over the course of the experiment. A value of -40 indicates 40% of cells at the beginning of the experiment died by the end of the experiment. A value of -100 means all cells are dead at the end of the experiment.
# NCI-60 Human Tumor Cell Lines Screen was performed using the standard one-dose NCI protocol, which is described in more detail at https://dtp.cancer.gov/discovery_development/nci-60/default.htm.
# Compounds with GIPRCNT values below 10 were considered active. Activity score was based on GIPRCNT using the following formula: […]
# Score is 0 for GIPRCNT values of 100 or above, 50 for GIPRCNT values of 0, and 100 for GIPRCNT values of -100.
row,SMILES,growth
1,Cc1cc2c(c(=O)o1)C(c1ccc(OC(=O)N3CCOCC3)cc1)C(C#N)=C(N)O2 (stereo not given),118% (inactive)
2,Nc1c(C(=O)c2ccc(F)cc2)sc2nc3c(cc12)CCCC3,84.8% (inactive)
3,CC(C)N(Cc1ccc(CN(C(=O)CCl)C(C)C)cc1)C(=O)CCl,-54.3% (active)
4,Cc1sc(N=Nc2ccc(N(C)C)cc2)[n+]([O-])c1C,104% (inactive)
5,O=S(=O)(NCCCNc1cc(-c2cn(-c3ccccc3)nc2-c2cccc(O)c2)ccn1)c1ccc(C(F)(F)F)cc1,-57.3% (active)
6,CCO/C=N/NC(=O)c1ccncc1,110% (inactive)
7,Cc1cc(C)c(NC(=O)c2sc3nc4c(cc3c2N)CN(Cc2ccccc2)CC4)c(C)c1,12.3% (inactive)
8,CN=S(=O)(NC(=O)c1ccc(Cl)cc1Cl)c1ccc(Br)s1 (stereo not given),121% (inactive)
9,O=[N+]([O-])c1cc(S(=O)(=O)OCC2CO2)ccc1Cl (stereo not given),117% (inactive)
10,O=c1[nH]c(-c2cn(-c3ccc(Cl)cc3)nn2)nc2ccccc12,99.2% (inactive)
11,CC(=O)C1CCC(C)=CC1=O (stereo not given),116% (inactive)
12,O=S(=O)(NCCCNc1cc(-c2cn(-c3ccccc3)nc2-c2cccc(O)c2)ccn1)c1ccc(Br)cc1,-70.3% (active)
13,COc1cccc(C2CC(=O)Nc3c2c(C)nn3-c2nc3ccccc3[nH]2)c1OC (stereo not given),98.1% (inactive)
14,C=C1C(=O)O[C@H]2[C@H]1CC/C(COC(=O)NCCc1ccc(Br)cc1)=C\CC[C@@]1(C)O[C@@H]21,-25.3% (active)
15,COc1cc(OC)c(C(=O)/C=C/c2ccc(C(F)(F)F)cc2)c(OC)c1,86.9% (inactive)
16,COc1ncc(-c2ccc3ncnc(Nc4cccc(Cl)c4)c3c2)cc1NS(=O)(=O)CCN1CCOCC1,-6.87% (active)
17,COc1ccc(/C=C2\Oc3cc(OCCN4CCCC4)ccc3C2=O)c(OC)c1,92.8% (inactive)
18,CCN(CC)CCCNc1nc(C)cc(Nc2ccc3nc(C)cc(N)c3c2)n1,97.4% (inactive)
19,COc1cccc(/C=C2\SC(N3CCN(c4ccccn4)CC3)=NC2=O)c1,119% (inactive)
20,COc1ccc(/C=C/c2nc(N3CCOCC3)c3cc(F)c(F)cc3n2)cc1OC,15.6% (inactive)

row,SMILES,growth
1,O=C(/C=C/c1ccccc1)n1c(-c2ccc(Cl)cc2)nc2ccccc21,-60.8% (active)
2,O=C(CNc1ccc(Cl)cc1)Nc1ccc(-c2nc3ccccc3s2)cc1,47% (inactive)
3,CN(C)CCCNC(=O)C(c1ccccc1)c1ccccc1,106% (inactive)
4,CS(=O)(=O)N(c1cc(-c2ccc3ncnc(Nc4cccc(Cl)c4)c3c2)cnc1Cl)S(C)(=O)=O,2.1% (active)
5,NC(=S)NN=C1CCCCC1,93.2% (inactive)
6,O=C1NCC(c2cc3ccccc3[nH]c2=O)Nc2ccccc21 (stereo not given),107% (inactive)
7,CSc1nc(-c2cc3ccccc3o2)cc(-c2ccc(Cl)cc2)c1C#N,42.7% (inactive)
8,CCCCCCOc1ccc(C2(Cl)c3ccccc3N(C)c3ccccc32)cc1,61.7% (inactive)
9,CC(=O)Nc1ccc2c(c1)/C(=C\C=C/c1ccc([N+](C)(C)C)cc1)c1ccccc1-2,58.1% (inactive)
10,COc1ccc(C(=O)/C=C/c2ccc(/C=C/c3cc(OC)c(OC)c(OC)c3)cc2)cc1,68.1% (inactive)
11,CC(Br)C(Br)c1cc2c(cc1Br)OCO2 (stereo not given),90.2% (inactive)
12,O=C(Nc1ccc(I)cc1)c1cc([N+](=O)[O-])ccc1O,37.1% (inactive)
13,CCCCCCCCCCC/C=C\C[C@H](O)C/C=C1/C(=O)C=C[C@@H]1C/C=C\CCCC(=O)OC,-45.9% (active)
14,CCC#CC[C@H]1C/C=C2/C(=O)C=C[C@@H]2C/C=C\CCCC(=O)O1,-22.7% (active)
15,CCOC(=O)c1cc(/C(=N\O)c2cc(OC)c(OC)c(OC)c2)n2c(C)cccc12,21.2% (inactive)
16,Nc1ccc(S(=O)(=O)c2ccc(Cl)cc2)cc1,109% (inactive)
17,O=C(c1ccccc1)C(Cl)C(Cl)c1ccccc1 (stereo not given),-40.2% (active)
18,COc1cc(/C=C/C(=O)c2ccccc2O)ccc1OCCCOc1cc2c(cc1OC)C(=O)N1CCC[C@H]1C=N2,-3.82% (active)
19,C#CCN1C(=O)/C(=c2\sc3n(c2=O)C2C(NN=3)N(CC)C(=O)N2CC)c2ccccc21 (stereo not given),-12.2% (active)
20,CC(C)CCN(CCCNc1c2c(nc3ccccc13)CCCC2)CCC(C)C,61.7% (inactive)
